High-throughput results (PubChem BioAssay)
Shown are actives, neighbours in structure and some others; about 3.6% of the full set was active somewhere.
Pf apPOL block: Pf-apPOL inhibitors, biochemical, fluorescence | Plasmodium falciparum apicoplast DNA polymerase (apPOL) | Recombinant Pf-apPOL, molecular beacon fluorescence, 1.5 h | inhibition, % at 10 µM | hit rate 0.25% among 210,000 | AID 1794808, 2022
mHTT CaM bind: mutant huntingtin-calmodulin interaction inhibitors – biochemical, AlphaScreen, primary screen. P42858. AlphaScreen His-mHTT/GST-CaM binding, luminescence. inhibition, % at 15 µM. hit rate 3.6% among 190,000. AID 1671202, 2021;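 note: 0% = both proteins with DMSO and 100% = one protein alone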
* = called active by the depositor; i = inactive; . = no result given. Cut-off read from the data, not from the text of the source: active = inhibition above about 50%; inactive = the rest.

SMILES	Pf apPOL block	mHTT CaM bind
O=C1OCCC1Sc1nc2sc3c(c2c(=O)[nH]1)CCC3 (centres undefined)	-23	-9
O=C1C(=C(c2ccccc2)c2ccccc2)C(=O)c2ccccc21	-11	61*
O=C(Cc1ccccc1)Nc1ccc(S(=O)(=O)N2CCCC2)cc1	-8	1
CC1CCN(C(=O)c2cc3n(n2)C(C(F)(F)F)CC(c2ccccc2)N3)C2CCCCC12 (centres undefined)	-11	58*
O=C(Nc1ccc2c(c1)C1C=CCC1C(C(=O)O)N2)c1ccc(Cl)cc1Cl (centres undefined)	2	94*
Cc1ccccc1C(=O)N1CCCCC1c1nc(-c2ccncc2)no1 (centres undefined)	0	7
Cn1c(N2CCC(C(=O)NCc3cccs3)CC2)cc(=O)n(C)c1=O	-2	40
O=C(Nc1ccc(F)cc1)c1cc(I)ccc1Cl	-1	-17
C(=N/Nc1nncn1/N=C\c1cccs1)/c1cccs1	.	i
Cc1cccc(-n2ccnc2SCC(=O)Nc2cccc(C(F)(F)F)c2)c1	-5	49
CC(C)S(=O)(=O)c1ccc(CC(=O)Nc2ccc(CC(=O)N3CCOCC3)cc2)cc1	-10	-5
CC(C)CSC1=NSC2=NC(=O)/C(=C\c3ccc(C(=O)O)cc3)C(=N)N12	-3	1
N#CSCC(=O)c1ccc(O)c(O)c1	13	.
COc1cccc(OCCOc2ccc(/C=C3/C(=O)N(c4ccccc4)N=C3C)cc2OC)c1	-4	16
Cc1ccc(NC(=O)Cn2ccc3c(=O)[nH]ccc32)c(C)c1	21	-4
Cc1nc2sccn2c1-c1csc(Nc2ccccn2)n1	-1	29
CCCCC[C@H]1CN(CCCC)C(=O)[C@@H]1CC(=O)NCc1ccc(OC)cc1	-2	16
CN1c2ccc(F)cc2C(=O)NC12CCN(C(=O)Cc1ccccc1Cl)CC2	0	2
O=C(CCC1CCCC1)N1CCc2[nH]nc(C(=O)N3CCCC3)c2C1	-4	4
CCC(=O)N1c2ccccc2N(S(=O)(=O)c2ccc(C)cc2)C1c1ccc(N(C)C)cc1 (centres undefined)	4	53*
CCC(C)NC(=O)c1ccc2ncnc(N3CCOCC3)c2c1 (centres undefined)	1	-8
COc1ccccc1C(=O)N1CCCC(C)(C(=O)NCc2ccccc2C)C1 (centres undefined)	-2	-9
COCCNC(=O)Cn1nc(-c2ccc(Cl)cc2)c2ccccc2c1=O	76*	1
CC(=O)NC(c1ccco1)c1cc(Cl)c2cccnc2c1O (centres undefined)	-4	100*
COc1ccc2c(c1)CN(c1ccc(C)c(Cl)c1)CO2	-4	77*
SMILES	Pf apPOL block	mHTT CaM bind
Clc1cc2cccnc2c2ncccc12	.	100*
COc1cc2c(cc1O)CC[C@@H]1[C@@H]2CC[C@]2(C)[C@@H](O)CC[C@@H]12	-3	.
O=C(NC1CCCC1)C1CCN(c2ncnc3c2oc2ccccc23)CC1	-1	-3
O=C(NC1CC1)c1ccc(OCC2CCN(C(=O)c3c(F)cccc3F)CC2)cc1	-2	8
CCc1cccc(NC(=O)Cn2c(CC)nc3c(c2=O)CN(Cc2ccccc2)CC3)c1	-1	21
Cc1cc(C)cc(C(=O)N2CCC(c3nc(C(=O)N4CCCC4)c(C)o3)CC2)c1	-4	9
CCc1ccc(-n2[nH]c3c(cnc4ccc(C(=O)NC(C)C)cc43)c2=O)cc1	-4	-5
COc1ccc(OC)c(CNS(=O)(=O)c2ccc3[nH]c4c(c3c2)CCCCC4)c1	-4	85*
Cn1nc(COCc2ccc(Cl)cc2)c2c1CCN(C(=O)Nc1ccccc1)C2	-1	44
Cc1ccc(-n2cc3c(c2-c2ccccc2)c(=O)n(C)c(=O)n3C)cc1	5	22
Cc1nnc(N2C(=O)C(O)=C(C(=O)c3ccco3)C2c2cccc(Oc3ccccc3)c2)s1 (centres undefined)	-10	56*
O=C(Cc1ccccc1Cl)Nc1nnc(C2CC(=O)N(c3ccccc3)C2)o1 (centres undefined)	0	51*
COc1ccc2cc3cc(C(=O)N(C)c4cccc(C(F)(F)F)c4)oc3nc2c1	-3	-2
CCCCC(=O)NC(c1ccco1)c1cc([N+](=O)[O-])c2cccnc2c1O (centres undefined)	0	100*
O=C(NC(Nc1ccc(I)cc1)C(Cl)(Cl)Cl)c1cccs1 (centres undefined)	-3	84*
CN1/C(=C2/SC(=O)N(Cc3ccccc3)C2=O)Sc2ccccc21	-3	4
Cc1cc(Br)ccc1NC(=O)Cn1ncc2c(=O)oc3ccccc3c21	-4	1
CN(Cc1ccccc1)C(=O)C1CC(=O)N(CCc2c[nH]c3ccc(Cl)cc23)C1 (centres undefined)	5	62*
COc1ccccc1CNS(=O)(=O)c1ccc2[nH]c(=O)sc2c1	-1	-1
Cc1ccc(NC(=O)c2ccccc2Br)cc1Cl	0	-17
CCC(CC)NC(=O)COc1cccc(C)c1	-4	-7
Cc1sc(NC(=O)c2ccco2)c(C(c2cccnc2)N2CCN(c3ccccn3)CC2)c1C (centres undefined)	-6	100*
Cc1ccc(CNC(=O)N2CCC(n3c(-c4ccoc4)nc4cccnc43)C2)cc1 (centres undefined)	0	64*
COc1ccc(OC)c(/C=C2/SC(=Nc3ccccc3Cl)NC2=O)c1	2	39
Cc1ccc(C2CC(C(F)F)n3ncc(C(=O)Nc4cnn(Cc5ccccc5C)c4)c3N2)cc1 (centres undefined)	-3	56*
SMILES	Pf apPOL block	mHTT CaM bind
O=C(Nc1c(C(=O)Nc2ccccc2)cnn1-c1ccccc1)c1ccccc1	3	11
COc1cc(CC(=O)N2CCCC2c2ccc(Cl)cc2)cc(OC)c1OC (centres undefined)	1	5
COc1cccc(C2=CC(c3cc(OC)c(OC)c(OC)c3)n3ncnc3N2)c1 (centres undefined)	14	28
O=C(NCCSC1CCCCC1)c1ccc(Br)cc1	-5	-3
CC(C)=C1C2C=CC1C1C(=O)N(c3ccccc3F)C(=O)C21 (centres undefined)	-3	-2
Cc1sc2ncnc(Nc3ccc(N4CCCCC4)cc3)c2c1C	4	24
CCCN1C(=O)Cc2cc(C(=O)N3CCN(c4cccc(C)c4C)CC3)ccc21	-2	55*
CC(C)(C)C(=O)NC(Nc1cccc2cccnc12)C(Cl)(Cl)Cl (centres undefined)	-11	1
CCOC(=O)Cc1nc(-c2ccccn2)n[nH]1	-6	98*
O=C1CCC[C@@H]2[C@@H](Cc3ccccc3)[C@@H](Nc3ccccc3)C[C@@H]3CCN1[C@@H]32	-5	70*
O=C(Nc1ccccc1C(=O)NC1CCCCC1)c1cccc(Cl)c1	-3	-6
O=C(c1ccc(Cl)cc1)N1CCN(c2ccc(Cl)cc2[N+](=O)[O-])CC1	-2	40
CCc1c(C)sc(NC(=O)c2ccc(C(C)C)cc2)c1C(N)=O	0	-2
CCCn1cnnc1C1CCN(C(=O)Cc2c[nH]c3ccccc23)CC1	2	13
O=[N+]([O-])c1c(N2CCOCC2)c([N+](=O)[O-])c(N2CCOCC2)c([N+](=O)[O-])c1N1CCOCC1	-6	1
COC(=O)C1CN(Cc2ccc(F)cc2)CCS(=O)(=O)N1Cc1ccc(F)cc1 (centres undefined)	-7	18
COc1ccc(CNC(=O)Cc2ccccc2)cc1OC	6	-3
Cn1c(NN)nc2sc3c(c2c1=O)CC(C)(C)OC3	-4	36
